Consider 8 compounds from PubChem BioAssay (NCI).

This is part of a sample that, as a whole, favours compounds with a hit. Of some 83,000 tested, about 20% had one in any assay.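 Each cell line was grown in a 96-well plate and treated with one concentration of compound for 48 hours. Values below 10 were considered active.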 A number with no mark means an inactive call. Activity calls are given as the source filed them.

Some test systems named below: DU-145 prostate; K-562 leukemia; MALME-3M melanoma; MDA-MB-231 breast; RXF 393 renal; SF-268 CNS; SF-295 CNS; SF-539 CNS; UACC-257 melanoma; M14 melanoma; HCT-15 colon; HT29 colon; SNB-75 CNS; SNB-19 CNS; U251 CNS; PC-3 prostate; SK-MEL-5 melanoma; UACC-62 melanoma; LOX IMVI melanoma; SK-MEL-28 melanoma.
Holding throughout (assay): NCI-60 one-dose screen, 48 h (100 = growth as untreated, 0 = no growth, -100 = all killed)
What all share (conditions): 10 µM unless noted

In the case of `CC1=CCc2ccccc21`, the growth is 111% in the assay with DU-145 prostate; 94.1% in the assay on K-562 leukemia; 101% in the assay with MALME-3M melanoma; 94.5% in the assay on MDA-MB-231 breast; 111% in the assay with RXF 393 renal; 110% in the assay with SF-268 CNS. Also, the growth is 101% in the assay with SF-295 CNS; 112% in the assay with SF-539 CNS; 105% in the assay on UACC-257 melanoma; 105% in the assay with M14 melanoma; 109% in the assay on HCT-15 colon; 95.7% in the assay on HT29 colon. Further, the growth in the assay with SNB-75 CNS was 83.9%; with SNB-19 CNS, 101%; with U251 CNS, 103%; in the assay on PC-3 prostate it was 86.2%; with SK-MEL-5 melanoma it was 101%; in the assay with UACC-62 melanoma, 86.2%. For the same compound, the results for the growth in the assay with LOX IMVI melanoma and in the assay on SK-MEL-28 melanoma were 105% and 104%, respectively.

For the compound `C=C(C)[C@@H]1CC[C@]2(C(N)=O)CC[C@]3(C)[C@H](CC[C@@H]4[C@@]5(C)C/C(=C/c6cccnc6)[C@H](O)C(C)(C)[C@@H]5CC[C@]43C)[C@@H]12`, the growth is 38.2% [100 µM] in the assay on DU-145 prostate; 5.36% [100 µM] (active) in the assay with K-562 leukemia; 5.89% [100 µM] (active) in the assay with MALME-3M melanoma; 28.9% [100 µM] in the assay on MDA-MB-231 breast; 13.4% [100 µM] in the assay with RXF 393 renal; 45.6% [100 µM] in the assay on SF-268 CNS. In addition, the growth was 23.9% [100 µM] in the assay with SF-295 CNS; 25.1% [100 µM] in the assay with SF-539 CNS; 38% [100 µM] in the assay on UACC-257 melanoma; 33.8% [100 µM] with M14 melanoma; 18.7% [100 µM] in the assay on HCT-15 colon; -20.5% [100 µM] (active) with HT29 colon. Further, the growth was 47.1% [100 µM] in the assay on SNB-75 CNS; 39% [100 µM] with SNB-19 CNS; 24.6% [100 µM] in the assay on U251 CNS; 21.1% [100 µM] with PC-3 prostate; -78.1% [100 µM] (active) in the assay on SK-MEL-5 melanoma; 24.8% [100 µM] in the assay on UACC-62 melanoma. The values for the growth in the assay on LOX IMVI melanoma and in the assay on SK-MEL-28 melanoma were -35.9% [100 µM] (active) and 26.5% [100 µM], respectively.

For the compound `O=[N+]([O-])c1cccc(/C=C/c2ccc3ccccc3n2)c1`, the growth is 71.4% in the assay on DU-145 prostate; 94.7% in the assay on K-562 leukemia; 68.5% in the assay on MALME-3M melanoma; 45.7% with MDA-MB-231 breast; 62.1% in the assay on RXF 393 renal; 72.9% with SF-268 CNS. For the same compound, the growth in the assay with SF-295 CNS is 53.2%; with SF-539 CNS it was 78.1%; with UACC-257 melanoma, 74.8%; in the assay on M14 melanoma, 82.3%; in the assay with HCT-15 colon it was 82.5%; in the assay with HT29 colon it was 76.5%. The growth in the assay with SNB-75 CNS is 7.41% (active); in the assay with SNB-19 CNS, 64.1%; with U251 CNS it was 72.2%; in the assay on PC-3 prostate it was 77.8%; in the assay on SK-MEL-5 melanoma it was 82%; with UACC-62 melanoma, 82.9%. The growth in the assay on LOX IMVI melanoma was 70.5%; in the assay with SK-MEL-28 melanoma, 87.3%.

For `Cc1ccc(NC(=O)N[C@@H](Cc2cc(F)cc(F)c2)C(=O)N[C@@H]2C(=O)N3CCC[C@H]3C(=O)N3CCOC[C@H]3C(=O)N[C@@H](C)C(=O)N3C[C@H](C)C[C@H]3C(=O)O[C@H]2C)cc1`, the growth in the assay with DU-145 prostate was 31.2%; with K-562 leukemia, 17.2%; in the assay on MALME-3M melanoma it was 33.6%; in the assay with MDA-MB-231 breast, 9.97% (active); with RXF 393 renal, 36.9%; in the assay with SF-268 CNS, 28.5%. In addition, the growth with SF-295 CNS is 12.7%; with SF-539 CNS, 47.6%; with UACC-257 melanoma, 20.9%; in the assay on M14 melanoma it was 26.9%; in the assay with HCT-15 colon, 32.9%; with HT29 colon it was 32.4%. Moreover, the growth was 16.9% in the assay on SNB-75 CNS; 21.5% in the assay with SNB-19 CNS; 27.1% in the assay with U251 CNS; 19.1% with PC-3 prostate; 10.6% with SK-MEL-5 melanoma; 26.3% in the assay with UACC-62 melanoma. Moreover, the growth in the assay on LOX IMVI melanoma was 38.3%; with SK-MEL-28 melanoma it was 42.3%.

Turning to `COc1cc(NN=C(c2ccc(O)cc2)c2ccc(O)cc2)c([N+](=O)[O-])cc1[N+](=O)[O-]`, the growth was 90.5% in the assay on DU-145 prostate; 109% with K-562 leukemia; 120% in the assay with MALME-3M melanoma; 91.9% in the assay with MDA-MB-231 breast; -34.4% (active) in the assay with RXF 393 renal; 72.3% in the assay on SF-268 CNS. The growth in the assay on SF-295 CNS is 112%; with SF-539 CNS, 5.64% (active); with UACC-257 melanoma it was -14.4% (active); with M14 melanoma it was -15.9% (active); with HCT-15 colon it was 35%; in the assay on HT29 colon it was 98.1%. Also, the growth in the assay on SNB-75 CNS is 98.4%; in the assay with SNB-19 CNS, -4.74% (active); in the assay with U251 CNS, 40.5%; in the assay with PC-3 prostate, 73.1%; in the assay with SK-MEL-5 melanoma it was 14.3%; with UACC-62 melanoma it was 73.9%. In addition, the growth with LOX IMVI melanoma is 34.4%; in the assay with SK-MEL-28 melanoma it was 81%.

`CCCCCCSc1ncnc2nc[nH]c12`: the growth in the assay with DU-145 prostate was 95%; with K-562 leukemia, 70.7%; with MALME-3M melanoma, 102%; in the assay with MDA-MB-231 breast it was 96.8%; in the assay with RXF 393 renal it was 78.1%; with SF-268 CNS, 96.3%. Besides, the growth with SF-295 CNS is 88.8%; in the assay with SF-539 CNS, 87.4%; with UACC-257 melanoma, 91.4%; in the assay with M14 melanoma, 97%; with HCT-15 colon, 90.8%; in the assay on HT29 colon, 103%. The growth in the assay with SNB-75 CNS is 91.2%; with SNB-19 CNS it was 86.2%; in the assay with U251 CNS it was 90.1%; in the assay on PC-3 prostate, 85.2%; with SK-MEL-5 melanoma, 94%; with UACC-62 melanoma, 77%. In addition, the growth with LOX IMVI melanoma was 80.1%; in the assay with SK-MEL-28 melanoma it was 101%.

Turning to `O=C(Nc1cccc2cccnc12)c1cc(C(=O)c2ccc(Cl)cc2)n2ccc(-c3ccncc3)cc12`, the growth in the assay with DU-145 prostate was 106%; in the assay with K-562 leukemia, 113%; with MALME-3M melanoma, 90.7%; in the assay on MDA-MB-231 breast, 110%; in the assay with RXF 393 renal it was 104%; in the assay with SF-268 CNS, 97.8%. The growth was 98.9% with SF-295 CNS; 99.7% with SF-539 CNS; 97.7% in the assay on UACC-257 melanoma; 96.1% in the assay on M14 melanoma; 99.1% in the assay with HCT-15 colon; 100% with HT29 colon. Besides, the growth in the assay with SNB-75 CNS is 86.6%; in the assay with SNB-19 CNS, 104%; with U251 CNS, 103%; in the assay with PC-3 prostate it was 95.3%; in the assay with SK-MEL-5 melanoma, 97.2%; in the assay with UACC-62 melanoma it was 104%. The growth was 101% with LOX IMVI melanoma and 98.2% in the assay on SK-MEL-28 melanoma.

In the case of `Cn1c(=O)c(C#N)c(-c2ccco2)n2c(S(=O)(=O)Cc3ccccc3)nnc12`, the growth was 77% in the assay on DU-145 prostate; 100% with K-562 leukemia; 63.6% with MALME-3M melanoma; 126% in the assay on MDA-MB-231 breast; 91% with RXF 393 renal; 104% with SF-268 CNS. Moreover, the growth in the assay on SF-295 CNS is 112%; in the assay with SF-539 CNS it was 101%; with UACC-257 melanoma it was 8.93% (active); in the assay with M14 melanoma, 57.6%; in the assay with HCT-15 colon it was 78.3%; with HT29 colon, 92.5%. In addition, the growth with SNB-75 CNS is 97.8%; in the assay with SNB-19 CNS, 115%; in the assay with U251 CNS it was 82.8%; with PC-3 prostate, 112%; in the assay on SK-MEL-5 melanoma, 90.1%; with UACC-62 melanoma, 75.5%. The growth is 92.3% in the assay on LOX IMVI melanoma and 99.1% in the assay with SK-MEL-28 melanoma.
